Data from PubChem BioAssay AID1159580 (chemical genetic matrix, 2015).
Hit rate of the full screen: of about 5,500 compounds, about 2,000 (36%) were called active. Inconclusive results (about 18%) are left out. Rule as the data show it: active = normalized growth mostly below about 0.91 (no sharp cut-off); inconclusive = no clear call, values can overlap the other calls; inactive = mostly above about 0.92. The list shows a part of the results.

Assay: chemical genetic growth profiling, strain panel (AID 1159580);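 also: tested at 20 µM; growth read once vehicle control cultures reached saturation at 30 °C; 1 = growth at the plate median or of vehicle wells; lower values mean less growth of the strain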
Settings: growth OD

Measured: normalized growth

CC(=O)O[C@@H]1CC2C(C)(C)[C@H](O)C[C@H](O)[C@]2(C)C2CC[C@@]3(C)[C@H](c4ccoc4)OC(=O)[C@H]4O[C@]43[C@@]21C (stereo not given in full)
inactive: S. cerevisiae deletion strains, locus YAL021C, strain ccr4, active compounds read low 1.01 | S. cerevisiae deletion strains, locus YAL026C, strain drs2, active compounds read low 0.993 | S. cerevisiae deletion strains, locus YAL030W, strain snc1, active compounds read low 0.995 | S. cerevisiae deletion strains, locus YBL061C, strain skt5, active compounds read low 0.988 | S. cerevisiae deletion strains, locus YBR009C, strain hhf1, active compounds read low 0.974 | S. cerevisiae deletion strains, locus YBR021W, strain FUR4, active compounds read low 0.959 | S. cerevisiae deletion strains, locus YBR023C, strain chs3, active compounds read low 0.985 | S. cerevisiae deletion strains, locus YBR171W, strain sec66, active compounds read low 0.986 | S. cerevisiae deletion strains, locus YBR229C, strain ROT2, active compounds read low 0.952 | S. cerevisiae deletion strains, locus YBR231C, strain swc5, active compounds read low 0.983 | S. cerevisiae deletion strains, locus YBR279W, strain paf1, active compounds read low 0.988 | S. cerevisiae deletion strains, locus YCL011C, strain gbp2, active compounds read low 0.984 | S. cerevisiae deletion strains, locus YCL016C, strain dcc1, active compounds read low 0.996 | S. cerevisiae deletion strains, locus YCL029C, strain bik1, active compounds read low 0.987 | S. cerevisiae deletion strains, locus YCL061C, strain MRC1, active compounds read low 0.99 | S. cerevisiae deletion strains, locus YCL069W, strain vba3, active compounds read low 0.989 | S. cerevisiae deletion strains, locus YCR088W, strain abp1, active compounds read low 0.995 | S. cerevisiae deletion strains, locus YDL005C, strain med2, active compounds read low 0.985 | S. cerevisiae deletion strains, locus YDL035C, strain GPR1, active compounds read low 0.982 | S. cerevisiae deletion strains, locus YDL040C, strain nat1, active compounds read low 0.984 | S. cerevisiae deletion strains, locus YDL074C, strain BRE1, active compounds read low 0.987 | S. cerevisiae deletion strains, locus YDL101C, strain DUN1, active compounds read low 1 | S. cerevisiae deletion strains, locus YDL185W, strain tfp1, active compounds read low 0.981 | S. cerevisiae deletion strains, locus YDL192W, strain arf1, active compounds read low 0.988 | S. cerevisiae deletion strains, locus YDR001C, strain nth1, active compounds read low 0.979 | S. cerevisiae deletion strains, locus YDR069C, strain doa4, active compounds read low 0.983 | S. cerevisiae deletion strains, locus YDR101C, strain arx1, active compounds read low 0.957 | S. cerevisiae deletion strains, locus YDR137W, strain rgp1, active compounds read low 1.03 | S. cerevisiae deletion strains, locus YDR159W, strain sac3, active compounds read low 0.968 | S. cerevisiae deletion strains, locus YDR162C, strain NBP2, active compounds read low 0.993 | S. cerevisiae deletion strains, locus YDR195W, strain ref2 0.935 | S. cerevisiae deletion strains, locus YDR297W, strain sur2, active compounds read low 0.996 | S. cerevisiae deletion strains, locus YDR318W, strain mcm21, active compounds read low 0.995 | S. cerevisiae deletion strains, locus YDR334W, strain swr1, active compounds read low 0.99 | S. cerevisiae deletion strains, locus YDR335W, strain msn5, active compounds read low 0.989 | S. cerevisiae deletion strains, locus YDR388W, active compounds read low 0.994 | S. cerevisiae deletion strains, locus YDR392W, strain spt3, active compounds read low 0.913 | S. cerevisiae deletion strains, locus YDR502C, strain sam2, active compounds read low 1 | S. cerevisiae deletion strains, locus YEL003W, strain gim4, active compounds read low 0.987 | S. cerevisiae deletion strains, locus YEL037C, strain rad23, active compounds read low 0.987 | S. cerevisiae deletion strains, locus YEL061C, strain CIN8 (second series), active compounds read low 0.977 | S. cerevisiae deletion strains, locus YER015W, strain faa2, active compounds read low 0.981 | S. cerevisiae deletion strains, locus YER016W, strain bim1, active compounds read low 0.99 | S. cerevisiae deletion strains, locus YER110C, active compounds read low 0.978 | S. cerevisiae deletion strains, locus YER111C, strain swi4, active compounds read low 0.976 | S. cerevisiae deletion strains, locus YER155C, strain BEM2 (second series), active compounds read low 0.997 | S. cerevisiae deletion strains, locus YER155C, strain BEM2, active compounds read low 1 | S. cerevisiae deletion strains, locus YER167W, strain BCK2, active compounds read low 0.98 | S. cerevisiae deletion strains, locus YFR010W, strain ubp6, active compounds read low 0.983 | S. cerevisiae deletion strains, locus YGL078C, strain dbp3, active compounds read low 1 | S. cerevisiae deletion strains, locus YGL086W, strain mad1, active compounds read low 0.996 | S. cerevisiae deletion strains, locus YGL167C, strain pmr1, active compounds read low 0.995 | S. cerevisiae deletion strains, locus YGL173C, strain kem1, active compounds read low 0.962 | S. cerevisiae deletion strains, locus YGL227W, strain vid30, active compounds read low 0.986 | S. cerevisiae deletion strains, locus YGL240W, strain doc1, active compounds read low 0.971 | S. cerevisiae deletion strains, locus YGL248W, strain PDE1, active compounds read low 1.01 | S. cerevisiae deletion strains, locus YGL253W, strain hxk2, active compounds read low 0.955 | S. cerevisiae deletion strains, locus YGR078C, strain PAC10, active compounds read low 1.02 | S. cerevisiae deletion strains, locus YGR135W, strain pre9, active compounds read low 1.06 | S. cerevisiae deletion strains, locus YGR252W, strain gcn5, active compounds read low 1.07 | S. cerevisiae deletion strains, locus YHR013C, strain ard1, active compounds read low 0.963 | S. cerevisiae deletion strains, locus YHR027C, strain rpn1, active compounds read low 1 | S. cerevisiae deletion strains, locus YHR079C, strain IRE1 (second series), active compounds read low 0.987 | S. cerevisiae deletion strains, locus YHR094C, strain hxt1, active compounds read low 0.978 | S. cerevisiae deletion strains, locus YHR129C, strain ARP1, active compounds read low 0.993 | S. cerevisiae deletion strains, locus YHR142W, strain chs7, active compounds read low 0.98 | S. cerevisiae deletion strains, locus YHR200W, strain rpn10, active compounds read low 0.983 | S. cerevisiae deletion strains, locus YIL066C, strain RNR3, active compounds read low 0.965 | S. cerevisiae deletion strains, locus YIL073C, strain SPO22, active compounds read low 0.997 | S. cerevisiae deletion strains, locus YIL125W, strain kgd1, active compounds read low 0.946 | S. cerevisiae deletion strains, locus YIR030C, strain dcg1, active compounds read low 0.985 | S. cerevisiae deletion strains, locus YJL092W, strain hpr5, active compounds read low 0.984 | S. cerevisiae deletion strains, locus YJL095W, strain BCK1 (second series), active compounds read low 1 | S. cerevisiae deletion strains, locus YJL095W, strain BCK1, active compounds read low 1.05 | S. cerevisiae deletion strains, locus YJL115W, strain asf1, active compounds read low 0.984 | S. cerevisiae deletion strains, locus YJL129C, strain trk1, active compounds read low 0.979 | S. cerevisiae deletion strains, locus YJL134W, strain LCB3, active compounds read low 0.987 | S. cerevisiae deletion strains, locus YJL154C, strain vps35, active compounds read low 0.996 | S. cerevisiae deletion strains, locus YJL164C, strain tpk1, active compounds read low 0.979 | S. cerevisiae deletion strains, locus YJL166W, strain qcr8, active compounds read low 0.99 | S. cerevisiae deletion strains, locus YJL168C, strain set2, active compounds read low 0.984 | S. cerevisiae deletion strains, locus YJL187C, strain SWE1 (second series), active compounds read low 1.02 | S. cerevisiae deletion strains, locus YJL187C, strain SWE1, active compounds read low 1 | S. cerevisiae deletion strains, locus YJR043C, strain POL32, active compounds read low 0.963 | S. cerevisiae deletion strains, locus YKL009W, strain mrt4, active compounds read low 0.988 | S. cerevisiae deletion strains, locus YKL068W, active compounds read low 0.997 | S. cerevisiae deletion strains, locus YKL085W, strain MDH1 (second series), active compounds read low 0.994 | S. cerevisiae deletion strains, locus YKL085W, strain MDH1, active compounds read low 0.994 | S. cerevisiae deletion strains, locus YKL160W, strain elf1, active compounds read low 1.02 | S. cerevisiae deletion strains, locus YKR001C, strain vps1, active compounds read low 0.975 | S. cerevisiae deletion strains, locus YKR026C, strain gcn3, active compounds read low 0.968 | S. cerevisiae deletion strains, locus YKR091W, strain srl3, active compounds read low 0.983 | S. cerevisiae deletion strains, locus YLL001W, strain dnm1, active compounds read low 0.984 | S. cerevisiae deletion strains, locus YLL026W, active compounds read low 0.986 | S. cerevisiae deletion strains, locus YLL041C, strain sdh2, active compounds read low 0.994 | S. cerevisiae deletion strains, locus YLR027C, strain aat2, active compounds read low 0.993 | S. cerevisiae deletion strains, locus YLR039C, strain RIC1, active compounds read low 1 | S. cerevisiae deletion strains, locus YLR058C, strain SHM2, active compounds read low 0.982 | S. cerevisiae deletion strains, locus YLR102C, strain apc9, active compounds read low 0.982 | S. cerevisiae deletion strains, locus YLR221C, strain rsa3, active compounds read low 0.972 | S. cerevisiae deletion strains, locus YLR258W, strain gsy2, active compounds read low 0.995 | S. cerevisiae deletion strains, locus YLR262C, strain YPT6 (second series), active compounds read low 1 | S. cerevisiae deletion strains, locus YLR268W, strain sec22, active compounds read low 0.976 | S. cerevisiae deletion strains, locus YLR320W, strain mms22, active compounds read low 0.986 | S. cerevisiae deletion strains, locus YLR330W, strain CHS5, active compounds read low 0.994 | S. cerevisiae deletion strains, locus YLR342W, strain FKS1, active compounds read low 0.984 | S. cerevisiae deletion strains, locus YLR357W, strain rsc2, active compounds read low 0.987 | S. cerevisiae deletion strains, locus YLR370C, strain arc18, active compounds read low 0.994 | S. cerevisiae deletion strains, locus YLR371W, strain rom2, active compounds read low 0.959 | S. cerevisiae deletion strains, locus YLR384C, strain iki3, active compounds read low 0.994 | S. cerevisiae deletion strains, locus YLR418C, strain cdc73, active compounds read low 1.03 | S. cerevisiae deletion strains, locus YML016C, strain PPZ1, active compounds read low 0.968 | S. cerevisiae deletion strains, locus YML032C, strain rad52, active compounds read low 0.963 | S. cerevisiae deletion strains, locus YML120C, strain ndi1, active compounds read low 0.996 | S. cerevisiae deletion strains, locus YML124C, strain tub3, active compounds read low 0.975 | S. cerevisiae deletion strains, locus YMR058W, strain fet3, active compounds read low 0.989 | S. cerevisiae deletion strains, locus YMR078C, strain ctf18, active compounds read low 0.988 | S. cerevisiae deletion strains, locus YMR125W, strain sto1, active compounds read low 0.993 | S. cerevisiae deletion strains, locus YMR129W, active compounds read low 1.01 | S. cerevisiae deletion strains, locus YMR205C, strain PFK2, active compounds read low 0.967 | S. cerevisiae deletion strains, locus YMR223W, strain ubp8, active compounds read low 1 | S. cerevisiae deletion strains, locus YMR231W, strain pep5, active compounds read low 0.988 | S. cerevisiae deletion strains, locus YMR307W, strain GAS1, active compounds read low 0.972 | S. cerevisiae deletion strains, locus YNL067W, strain RPL9B, active compounds read low 1.02 | S. cerevisiae deletion strains, locus YNL071W, strain lat1, active compounds read low 0.987 | S. cerevisiae deletion strains, locus YNL153C, strain GIM3, active compounds read low 1.01 | S. cerevisiae deletion strains, locus YNL209W, strain ssb2, active compounds read low 1 | S. cerevisiae deletion strains, locus YNL233W, strain BNI4, active compounds read low 1.02 | S. cerevisiae deletion strains, locus YNL248C, strain rpa49, active compounds read low 1.01 | S. cerevisiae deletion strains, locus YNL250W, strain rad50, active compounds read low 1.02 | S. cerevisiae deletion strains, locus YNL271C, strain bni1, active compounds read low 0.988 | S. cerevisiae deletion strains, locus YNL298W, strain CLA4, active compounds read low 0.982 | S. cerevisiae deletion strains, locus YNL307C, strain MCK1, active compounds read low 0.992 | S. cerevisiae deletion strains, locus YNL322C, strain KRE1 (second series), active compounds read low 0.979 | S. cerevisiae deletion strains, locus YNL322C, strain KRE1, active compounds read low 0.999 | S. cerevisiae deletion strains, locus YNR049C, strain mso1, active compounds read low 0.994 | S. cerevisiae deletion strains, locus YNR052C, strain pop2, active compounds read low 1.01 | S. cerevisiae deletion strains, locus YOL006C, strain TOP1, active compounds read low 1.05 | S. cerevisiae deletion strains, locus YOL012C, strain htz1 0.767 | S. cerevisiae deletion strains, locus YOL147C, strain pex11, active compounds read low 0.991 | S. cerevisiae deletion strains, locus YOR001W, strain rrp6, active compounds read low 1.01 | S. cerevisiae deletion strains, locus YOR061W, strain CKA2, active compounds read low 0.939 | S. cerevisiae deletion strains, locus YOR069W, strain VPS5, active compounds read low 1 | S. cerevisiae deletion strains, locus YOR070C, strain gyp1, active compounds read low 0.999 | S. cerevisiae deletion strains, locus YOR080W, strain dia2, active compounds read low 0.989 | S. cerevisiae deletion strains, locus YOR083W, strain WHI5, active compounds read low 1.02 | S. cerevisiae deletion strains, locus YOR106W, strain vam3, active compounds read low 1 | S. cerevisiae deletion strains, locus YOR136W, strain idh2, active compounds read low 0.993 | S. cerevisiae deletion strains, locus YOR144C, strain elg1, active compounds read low 0.98 | S. cerevisiae deletion strains, locus YOR184W, strain ser1, active compounds read low 0.967 | S. cerevisiae deletion strains, locus YOR265W, strain rbl2, active compounds read low 0.999 | S. cerevisiae deletion strains, locus YOR270C, strain vph1, active compounds read low 0.828 | S. cerevisiae deletion strains, locus YOR290C, strain snf2, active compounds read low 0.923 | S. cerevisiae deletion strains, locus YOR316C, strain cot1, active compounds read low 0.981 | S. cerevisiae deletion strains, locus YPL051W, strain arl3, active compounds read low 1.03 | S. cerevisiae deletion strains, locus YPL055C, strain LGE1, active compounds read low 0.957 | S. cerevisiae deletion strains, locus YPL078C, strain atp4, active compounds read low 0.999 | S. cerevisiae deletion strains, locus YPL106C, strain sse1, active compounds read low 1 | S. cerevisiae deletion strains, locus YPL240C, strain hsp82, active compounds read low 1 | S. cerevisiae deletion strains, locus YPR119W, strain clb2, active compounds read low 0.994 | S. cerevisiae deletion strains, locus YPR141C, strain kar3, active compounds read low 0.982 | S. cerevisiae deletion strains, locus YPR163C, strain tif3, active compounds read low 0.975 | S. cerevisiae deletion strains, locus YPR167C, strain met16, active compounds read low 0.99 | S. cerevisiae deletion strains, strain wtn01, active compounds read low 0.949 | S. cerevisiae strains, strain wild type, active compounds read low 0.976
